Results: PubChem BioAssay
Inconclusive results are not listed. Calls of active or inactive are those of the source.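 The calls were made as follows, unless noted: active = growth inhibition above 25% in both replicates, a cutoff set 3 SD above the mean; inconclusive = above 25% in only one replicate; inactive = the rest.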

Assays:
[1] = SK-BR-3 cell growth inhibitors, pilot screen, 24 h, human (AID 572;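 active = viability at or below 10% of carrier control in both of two separate runs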;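 also: compound exposure lasted between 18 and 24 h rather than exactly 24 h; 100% = carrier-treated control wells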); conditions: SK-BR-3 viability, CellTiter-Glo luminescence, at 10 µM, stronger effect = lower value
[2] = HUVEC growth inhibition – cell-based, human, primary screen (AID 575;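 active = viability at or below 30% in both replicate assays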;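 also: 100% = median of untreated cell wells with 0.1% DMSO on each plate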); conditions: HUVEC proliferation, CellTiter-Glo luminescence, 72 h; at 10 µM; stronger effect = lower value
[3] = growth inhibitors of H69AR lung tumor, primary screen, human, duplicate replicates (AID 580;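 active = viability at or under a set limit in both replicates, limit being median viability minus 3 SD, cut at about 48% in these data, passing the limit was not always enough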;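 also: 100% = mean luminescence of untreated wells and 0% = no signal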); conditions: H69AR lung tumor cells viability, ATP luminescence, 72 h; at 10 µM; stronger effect = lower value
[4] = reversal of MRP1-mediated doxorubicin resistance, pilot screen, H69AR cells, doxorubicin co-treatment (AID 601;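 active = viability loss from added drug above about 55%, and viability with drug at most 40%, in both replicates, limit read from the data, passing the limit was not always enough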); conditions: CellTiter-Glo, 72 h, at 10 µM; for differential viability (reversal): stronger effect = higher value
[5] = 384-well plate pilot, post-Golgi transport modulator project, inhibition of yeast transport mutant growth (AID 636; in the data active = inhibition above about 31%); conditions: absorbance 615 nm, about 18 h, stronger effect = higher value
[6] = growth suppression of yeast trafficking mutant, preliminary HTS, modulators of trafficking downstream of Golgi apparatus project, 1536-format plate, OD 615 nm (AID 637; in the data active = inhibition above about 30%); conditions: yeast transport mutant growth, absorbance 615 nm, 18 h; stronger effect = higher value
[7] = OD615 S. cerevisiae growth inhibition, permissive medium, pilot counter-assay, permissive growth control for S. cerevisiae lifespan shortening project (AID 705); conditions: OD615, 24 h, at 10 µM, stronger effect = higher value
[8] = Restrictive medium S. cerevisiae growth inhibition, OD615, pilot screen of yeast lifespan reduction project, restrictive growth control (AID 706;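 active = growth inhibition above a set limit, 3 SD over mean compound inhibition, in both replicates, cut at about 43% in these data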;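 also: modified DeaD lifespan yeast strain shifted to restrictive glucose medium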); conditions: OD615, 48 h, at 10 µM, stronger effect = higher value
[9] = viability gain of MRP-1-high H69AR cells under doxorubicin, pilot screen, MRP-1 activator project, CellTiter-Glo, duplicate (AID 807;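 active = viability increase at or above a cutoff of the median across tested compounds plus 3 SD, cut at about 8.5% in these data, passing the limit was not always enough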;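 also: compound pretreatment 18-22 h then 72 h combined with doxorubicin; 0% = doxorubicin alone and 100% = vehicle without doxorubicin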); conditions: H69AR viability with doxorubicin, CellTiter-Glo luminescence; at 10 µM; stronger effect = higher value
[10] = growth suppression of beta-catenin knockout HCT116, pilot screen, human colon tumor cells (AID 823;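 active = cell viability at or below a set limit in both duplicate runs, the limit being the all-compound median minus 4 SD, cut at about 23% in these data, passing the limit was not always enough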;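 also: 0% = wells killed by 20 µM Hyamine and 100% = untreated DMSO cell wells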); conditions: CellTiter-Glo, 60 h, at 10 µM, stronger effect = lower value
[11] = growth suppression of PTEN-deleted HCT116, pilot screen, cell-based, HCT116 clonal line, CellTiter-Glo (AID 824;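 active = viability at or below 27.92% in each of two runs, the all-compound median minus 4 SD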;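 also: 0% = 20 µM Hyamine control and 100% = vehicle cell control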); conditions: 60 h, at 10 µM, stronger effect = lower value
[12] = inhibitors of the yeast RAM network, pilot screen, dse1pr::URA3 reporter, 5-FOA selection (AID 869;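 active = inhibition over a set limit, the all-compound mean plus 3 SD, in both replicate runs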;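 also: 0% = DMSO wells with no growth and 100% = 10 µM 1-NA-PP1 with full growth; RAM network block rescues cells from 5-FOA so hits raise OD615 growth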); conditions: S. cerevisiae dse1pr::URA3 5-FOA growth, OD615, 2 d; at 10 µM; stronger effect = higher value; strain carries analog-sensitive mutant Cbk1 kinase
[13] = RAM signaling pathway blockade in yeast – S. cerevisiae, Pdr1DBD-CYC8 efflux-inhibited sensitized strain, primary screen (AID 1298;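 active = RAM network inhibition above 8.4% in each of two replicates, 3 SD over the compound average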;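 also: 0% = DMSO untreated cells without growth and 100% = 10 µM 1-NA-PP1 full growth; higher means more yeast growth rescued from 5-FOA killing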); conditions: S. cerevisiae cbk1-as DSE1-URA3 strain, 5-FOA growth OD615, 2 d; at 50 µM; stronger effect = higher value
[14] = H69AR cells + 2 uM doxorubicin, measured here: viability with 2 uM doxorubicin, stronger effect = lower value
[15] = H69AR cells, compound alone cytotoxicity

CC(Sc1n[nH]c(=O)[nH]c1=O)C(=O)OCc1ccccc1 (configuration not stated)
88.3%: viability [4, 14]
99.9%: viability [4, 15]
inactive: viability [1] 94% | viability [2] 116% | viability [3] 99.9% | differential viability (reversal) ([4]; H69AR cells + 2 uM doxorubicin) 11.6% | inhibition [5] -5.6% | inhibition [6] -0.18% | growth inhibition [7] -21.9% | growth inhibition [8] -8.41% | viability increase [9] 0.49% | viability [10] 103% | viability [11] 98.5% | inhibition [12] 1.66% | RAM network inhibition [13] 5.73%

Cc1ccc(C(=O)Nc2c(C(=O)N3CCOCC3)cnn2-c2ccccc2)cc1
inactive: viability [1] 103% | viability [2] 94.5% | viability [3] 91.8% | differential viability (reversal) ([4]; H69AR cells + 2 uM doxorubicin) 16.5% | inhibition [5] -4.27% | inhibition [6] -2.91% | growth inhibition [7] -7.86% | growth inhibition [8] -9.73% | viability increase [9] -1.89% | viability [10] 103% | viability [11] 102% | inhibition [12] 0.475% | RAM network inhibition [13] -1.3%
91.8%: viability [4, 15]
75.3%: viability [4, 14]

O=C(/C=C/N1CCOCC1)c1ccc(-c2ccccc2)cc1
active: growth inhibition [7] 99.4% | growth inhibition [8] 100%
inactive: viability [1] 104% | viability [2] 81.8% | viability [3] 89.5% | differential viability (reversal) ([4]; H69AR cells + 2 uM doxorubicin) 7.73% | inhibition [5] -5.07% | inhibition [6] -2% | viability increase [9] -1.77% | viability [10] 88.4% | viability [11] 80.6% | inhibition [12] -0.475% | RAM network inhibition [13] -1.36%
81.8%: viability [4, 14]
89.5%: viability [4, 15]

Cc1oc(-c2cccc(Cl)c2)nc1CN1CCC(C(=O)N2CCN(c3ccccc3F)CC2)CC1
active: viability [2] 4.6% | viability [3] 32.3% | viability [10] 17.2% | viability [11] 10.2%
inactive: viability [1] 73% | differential viability (reversal) ([4]; H69AR cells + 2 uM doxorubicin) -24.7% | inhibition [5] -1.6% | inhibition [6] -3.28% | growth inhibition [7] 0.125% | growth inhibition [8] 1.06% | viability increase [9] -7.78% | inhibition [12] 1.05% | RAM network inhibition [13] 6.04%
57%: viability [4, 14]
32.3%: viability [4, 15]

O=C(COc1ccc(F)cc1)Nc1ccc(-n2cnnn2)cc1
inactive: viability [1] 103% | viability [2] 107% | viability [3] 93.1% | differential viability (reversal) ([4]; H69AR cells + 2 uM doxorubicin) 12% | inhibition [5] -4% | inhibition [6] -1.27% | growth inhibition [7] 2.42% | growth inhibition [8] 2.31% | viability increase [9] 3.62% | viability [10] 102% | viability [11] 100% | inhibition [12] 0.61% | RAM network inhibition [13] 0.57%
81.1%: viability [4, 14]
93.1%: viability [4, 15]

Cc1ccc(S(=O)(=O)N(CC(=O)N2CCC(C(N)=O)CC2)Cc2ccc(F)cc2)cc1
88.8%: viability [4, 14]
inactive: viability [1] 93% | viability [2] 110% | viability [3] 100% | differential viability (reversal) ([4]; H69AR cells + 2 uM doxorubicin) 11.3% | inhibition [5] -3.87% | inhibition [6] -3.45% | growth inhibition [7] -1.11% | growth inhibition [8] 2.36% | viability increase [9] -2.26% | viability [10] 97.5% | viability [11] 87.2% | inhibition [12] -0.07% | RAM network inhibition [13] 1.49%
100%: viability [4, 15]

CCOC(=O)N1CCN(C(=O)CN(C2CCCCC2)S(=O)(=O)c2ccc(F)cc2)CC1
inactive: viability [1] 113% | viability [2] 97.3% | viability [3] 97.7% | differential viability (reversal) ([4]; H69AR cells + 2 uM doxorubicin) 5.98% | inhibition [5] -6% | inhibition [6] -4.36% | growth inhibition [7] -7.17% | growth inhibition [8] -5.59% | viability increase [9] 0.22% | viability [10] 99.8% | viability [11] 103% | inhibition [12] -0.815% | RAM network inhibition [13] 6.62%
97.7%: viability [4, 15]
91.7%: viability [4, 14]

CC1=C(C(N)=O)C(c2ccccn2)n2nc(SCc3ccccc3)nc2N1 (configuration not stated)
inactive: viability [1] 88% | viability [2] 94% | viability [3] 93.8% | differential viability (reversal) ([4]; H69AR cells + 2 uM doxorubicin) -2.02% | inhibition [5] -3.92% | inhibition [6] -5.64% | growth inhibition [7] -2.97% | growth inhibition [8] 3.69% | viability increase [9] 2.38% | viability [10] 102% | viability [11] 95.6% | inhibition [12] 0.46% | RAM network inhibition [13] 2.59%
95.9%: viability [4, 14]
93.8%: viability [4, 15]

O=C(Nc1ccncc1)c1cc2ccccc2o1
105%: viability [4, 15]
inactive: viability [1] 113% | viability [2] 101% | viability [3] 105% | differential viability (reversal) ([4]; H69AR cells + 2 uM doxorubicin) 13.8% | inhibition [5] -0.4% | inhibition [6] -0.36% | growth inhibition [7] -10.7% | growth inhibition [8] -6.96% | viability increase [9] -0.51% | viability [10] 95.7% | viability [11] 95.9% | inhibition [12] 1.73% | RAM network inhibition [13] 4.22%
91.1%: viability [4, 14]

COC(=O)c1cc(=O)n(Cc2ccc3c(c2)OCO3)c(=Nc2ccccc2)s1
38.1%: viability [4, 15]
43.1%: viability [4, 14]
inactive: viability [1] 90% | differential viability (reversal) ([4]; H69AR cells + 2 uM doxorubicin) -4.97% | inhibition [5] -5.2% | inhibition [6] 4.43% | growth inhibition [7] 4.22% | growth inhibition [8] -1% | viability increase [9] -5.95% | viability [10] 71.1% | viability [11] 73.3% | inhibition [12] 3.41% | RAM network inhibition [13] 5.96%

COc1ccc(OCCCC(=O)Nc2nncs2)cc1
89.6%: viability [4, 15]
83.1%: viability [4, 14]
inactive: viability [1] 97% | viability [2] 101% | viability [3] 89.6% | differential viability (reversal) ([4]; H69AR cells + 2 uM doxorubicin) 6.49% | inhibition [5] -5.27% | inhibition [6] -2.73% | growth inhibition [7] -11.5% | growth inhibition [8] -0.545% | viability increase [9] -0.07% | viability [10] 94.5% | inhibition [12] 2.95% | RAM network inhibition [13] 4.52%
